What was measured:
Assay in all cases: PBM binding z-score (relative to random genomic background probes); higher = stronger binding; sequences stand for … in GC…GCGATTGACAGCGTAGAATGAAGG
[1] = test system: FXR:RXRa (NR concentration 270 nM, RXRa partner concentration 90 nM)
Procedure, shortened: (§1)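 Each nuclear receptor dimer, without ligand, was incubated for 1 h on custom Agilent 4×180K protein-binding microarrays. Binding was detected with antibodies against each partner (one per run), and scanned fluorescence was regression-normalized. The binding z-scores are referenced to random human genomic background probes.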

[2] = test system: LXRa:RXRa (NR concentration 270 nM, RXRa partner concentration 90 nM)
Procedure, shortened: as §1

[3] = test system: LXRa homodimer (NR concentration 270 nM)
Procedure, shortened: as §1

[4] = test system: LXRb:RXRa (NR concentration 270 nM, RXRa partner concentration 90 nM)
Procedure, shortened: as §1

[5] = test system: LXRb homodimer (NR concentration 270 nM)
Procedure, shortened: as §1

[6] = test system: PPARa:RXRa (NR concentration 270 nM, RXRa partner concentration 90 nM)
Procedure, shortened: as §1

[7] = test system: PPARg:RXRa (NR concentration 180 nM, RXRa partner concentration 90 nM)
Procedure, shortened: as §1

[8] = test system: PPARg:RXRa 270nM:90nM, anti-RXR (NR concentration 270 nM, RXRa partner concentration 90 nM)
Procedure, shortened: as §1

[9] = test system: PPARg:RXRa 30nM:10nM, anti-RXR (NR concentration 30 nM, RXRa partner concentration 10 nM)
Procedure, shortened: as §1

[10] = test system: PPARg:RXRa 90nM:30nM, anti-RXR (NR concentration 90 nM, RXRa partner concentration 30 nM)
Procedure, shortened: as §1

Sequence	PBM binding z-score [1]	PBM binding z-score [2]	PBM binding z-score [3]	PBM binding z-score [4]	PBM binding z-score [5]	PBM binding z-score [6]	PBM binding z-score [7]	PBM binding z-score [8]	PBM binding z-score [9]	PBM binding z-score [10]
CGTCCAAGGTCAATCCTAGGTCAGTGAAAGCATT	7.14	5.85	3.44	4.8	1.43	5.47	4.38	4.75	1.43	3.63
ATCGAAGGGTCGTGAGGTGAGTATACAGAAAGGC	2.2	1.7	-0.107	1.58	0.162	3.34	1.74	1.77	0.78	1.23
ACTATTAGTTGACTTAGGGCAATCGATACGACGC	0.199	0.203	0.0491	0.176	0.464	-0.0585	0.814	0.195	0.373	0.365
GCATATAGGTAATACAAGGTGTAAGTCCGATTGT	0.0456	-0.21	-0.0292	-0.487	-0.137	0.159	0.975	0.539	0.405	0.179
AATACAGGGTCACTAGGCCAGAGCAGGTACGAAT	5.98	5.08	0.784	3.77	0.86	5.66	7.53	6.45	3.36	5.53
CGATCTAGGTCAGAACAGGACAGTGAAGGATGAT	1.41	0.482	-0.161	0.206	-0.143	2.84	4.82	3.88	1.41	2.78
CGTCAAAGTTCAGGGTAACGTAACAGAAAGCAGC	4.15	3.51	1.23	2.3	0.634	3.48	3.14	3.57	1.26	2.42
ACAGACAGGTGAGTGAAGGGAACTCAGCTGGACG	0.599	0.176	-0.538	-0.538	-0.387	-0.171	0.513	-0.458	-0.652	-0.465
CGAACTAGGTCATCCAGTACAGTGAATACATTGA	4.18	2.86	0.599	2.59	0.209	4.82	7.93	6.36	4.02	5.81
TCTGCTAGGTCAACGATGGTCAGCTTATCTGCTA	3.6	2.98	-0.083	1.77	-0.302	3.38	2.43	3.06	2.06	2.59
ATCTCTTGGTAAGACTCAGTTCAGTGAAGAACGC	0.584	0.976	0.839	0.676	1.08	0.0896	-0.159	0.141	0.448	0.216
CCTGCTAGGACATGGTCAGCTAATCTACAGTATG	-0.435	-0.686	-0.63	-0.793	-0.639	-1.84	0.246	-0.764	-0.445	-0.928
CAAACTAGGTCAAGAGGACAAAGTCCGCTTCCCG	3.92	2.83	1.1	1.67	0.143	4.69	7.86	6.69	4.57	6.62
CTCGAAAGGGCGGTTGAGGTGAGTATACGGATAA	1.23	-0.197	-0.251	-0.253	-0.452	0.0374	0.00915	-0.518	-0.508	-0.301
GCTCGTAGATCAAGGTTAAGAAAGACTAAGCTAA	-0.496	0.698	-0.704	0.341	-1.05	1.03	-0.16	0.485	-0.162	0.0383
AAGACAGGGTCATCGTAGGCCAGAGTACGCACAG	7.28	5.76	0.0665	4.06	0.0441	6.02	5.91	5.77	2.38	3.94
TCTTGTAGATCAAAGGTGAAGAAAGCCGAAGCCT	0.848	1.05	-0.533	0.994	-0.372	4.04	7.41	7.96	7.36	9.05
ATTTCTAGGTAAAGATAGTTCAGTGAATGCAAAT	0.355	4.21	0.857	1.02	0.567	1.39	1.3	1.27	0.883	1.07
CCAGACAGGTGAGAACGTAACTCAGCCTCGATTA	-0.0139	-0.0409	0.178	0.22	-0.463	0.136	0.444	-0.545	-0.231	-0.422
TCTTGTAGATCCAAGGTTAAGAAAGCCGAAGCCT	0.319	0.55	-0.254	0.993	-0.378	1.65	1.15	3.41	3.23	3.55
GCTCGGAGGACTAGGTCAGAGCTTTGTCCGTAGA	-0.693	-0.505	-1.09	-0.622	-1.5	0.919	0.339	1.04	-1.04	0.269
ATATCTAGGTAAAGTTCAGTGAAAGATCGATAGA	1.18	1.84	1.43	1.36	0.639	3.42	5.08	5.21	2.95	4.9
TCTAGTTGGTCAAAGGTCACACACTCGAAATGCG	6.09	5.91	4	5.53	1.76	6.56	11.6	10	10.4	12.2

Reference: the supplement of paper PMC6555819
